Data reported in PubChem BioAssay.
Results filed as inconclusive are left out. Activity calls are given as the source filed them.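 How the source made its calls, unless noted: active means normalized viability below 100% at a tested concentration; inactive means the rest.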

What was measured:
[1] = growth inhibition of DIPG glioma cells, dose response, cell-based, SU-DIPG-XVII, MIPE5.0, CellTiter-Glo, qHTS (AID 1347060; cut-off not given, nearly all actives have AC50 up to about 26 µM;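 further: cells exposed to compound for 48 hours before viability readout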); conditions: SU-DIPG-XVII viability, CellTiter-Glo ATP luminescence
[2] = growth inhibition of DIPG glioma cells, dose response, cell-based, SU-DIPG-XIII, MIPE4.0, CellTiter-Glo, qHTS (AID 1347061; cut-off not given, nearly all actives have AC50 up to about 37 µM;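 further: cells exposed to compound for 48 hours before readout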); conditions: SU-DIPG-XIII viability, CellTiter-Glo ATP luminescence
[3] = growth inhibition of DIPG glioma cells, dose response, cell-based, JHH-DIPG-1, MIPE4.0, CellTiter-Glo, qHTS (AID 1347062; cut-off not given, nearly all actives have AC50 up to about 27 µM;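 further: cells exposed to compound for two days before readout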); conditions: JHH-DIPG-1 viability, CellTiter-Glo ATP luminescence
[4] = growth inhibition of DIPG glioma cells, dose response, cell-based, SU-DIPG-IV, MIPE4.0, CellTiter-Glo, qHTS (AID 1347063; cut-off not given, nearly all actives have AC50 up to about 30 µM;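 further: compound exposure lasted 48 hours before the viability readout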); conditions: SU-DIPG-IV viability, CellTiter-Glo ATP luminescence
[5] = growth inhibition of DIPG glioma cells, dose response, cell-based, SU-DIPG-XIII, MIPE5.0, CellTiter-Glo, qHTS (AID 1347064; cut-off not given, nearly all actives have AC50 up to about 23 µM;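 further: cells exposed to compound for 48 hours before the viability read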); conditions: SU-DIPG-XIII viability, CellTiter-Glo ATP luminescence
[6] = viability loss in pontine glioma line – cell-based, SU-DIPG-XXV, MIPE5.0, CellTiter-Glo, qHTS, dose response (AID 1347065; cut-off not given, nearly all actives have AC50 up to about 26 µM;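 further: cells exposed to compound for 48 hours before ATP readout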); conditions: CellTiter-Glo ATP luminescence
[7] = sensitizers of A549 cells to miR-34 induction, primary screen, imaging, A549 dox-inducible miR-34, nuclei and caspase counts (AID 1347080;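 active means compounds whose cell count with miR-34 switched on is under 0.7 times the count with it off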); conditions: A549 miR-34 inducible, Hoechst nuclei count, 48 h
[8] = modifiers of HSF1 nuclear foci, imaging, Selleck Cancer Library (AID 1347162; in the data active means plate-normalised HSF1 focus index below about 0.46); conditions: human cells, at 10 µM; SSMD: measured here: HSF1 foci SSMD mean; cell count: measured here: cell number; plate-normalised HSF1 focus index: stronger effect = lower value
[9] = survival rescue of mitochondrial mutant cells in low glucose, primary screen, MELAS cybrids, Rieske KO mouse fibroblasts, CellTiter-Glo (AID 1508586;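 active means mean z-score across replicates of 1.96 or higher in either the MELAS or the Rieske mutant cell line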;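 further: z relative to plate mean and SD of compound and empty wells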)
[10] = ovarian cancer cell viability with rucaparib, profiling panel, oncology-focused library, rucaparib conditional (AID 1508598); conditions: patient-derived ovarian cancer cells, CellTiter-Glo viability, 144 h, stronger effect = lower value
[11] = JHH-DIPG-1 glioma cell viability, MIPE5.0 library, CellTiter-Glo luminescence, qHTS (AID 1347067; cut-off not given, nearly all actives have AC50 up to about 26 µM;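 further: cells exposed to compound for 48 hours before readout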); conditions: JHH-DIPG-1 glioma viability, CellTiter-Glo ATP luminescence

COC(=O)Nc1ccc(-c2nc(N3CCOCC3)c3cnn(C4CCN(C(=O)OC)CC4)c3n2)cc1
0.692: fold change ([7]; measured here: relative caspase fold change +Dox/-Dox)
active: AC50 [1] 1860 nM | AC50 [2] 66.2 nM | AC50 [3] 187 nM | AC50 [4] 1320 nM | AC50 [5] 2630 nM | AC50 [6] 417 nM | z-score ([9]; MELAS cybrid survival, CellTiter-Glo 48 h, stronger effect = higher value) 4.37 | viability ([10]; at 0.000305 µM, OCI-P5x cells, with rucaparib 20 µM, 100% = cells with rucaparib alone) 94.1% | viability ([10]; at 0.000305 µM, OCI-P5x cells, without rucaparib) 90.5% | viability ([10]; at 0.00122 µM, OCI-P5x cells, without rucaparib) 93.1% | viability ([10]; at 0.0781 µM, OCI-P5x cells, with rucaparib 20 µM, 100% = cells with rucaparib alone) 97% | viability ([10]; at 1.25 µM, OCI-P5x cells, with rucaparib 20 µM, 100% = cells with rucaparib alone) 83.4% | viability ([10]; at 5 µM, OCI-P5x cells, with rucaparib 20 µM, 100% = cells with rucaparib alone) 70.5% | viability ([10]; at 5 µM, OCI-P5x cells, without rucaparib) 99.3%
0.522: z-score ([9]; Rieske KO mouse fibroblast survival, CellTiter-Glo 72 h)
2420: cell count ([7]; measured here: total cells with miR-34 induction, stronger effect = lower value)
2340: cell count ([7]; measured here: total cells without miR-34 induction)
6960: cell count [8]
inactive: fold change ([7]; stronger effect = lower value, cell number ratio, induced over uninduced) 1.03 | plate-normalised HSF1 focus index [8] 1.06 | viability ([10]; at 0.000305 µM, OCI-C5x cells, with rucaparib 10 µM, 100% = cells with rucaparib alone) 108% | viability ([10]; at 0.000305 µM, OCI-C5x cells, without rucaparib) 105% | viability ([10]; at 0.00122 µM, OCI-C5x cells, with rucaparib 10 µM, 100% = cells with rucaparib alone) 127% | viability ([10]; at 0.00122 µM, OCI-C5x cells, without rucaparib) 108% | viability ([10]; at 0.00122 µM, OCI-P5x cells, with rucaparib 20 µM, 100% = cells with rucaparib alone) 104% | viability ([10]; at 0.00488 µM, OCI-C5x cells, with rucaparib 10 µM, 100% = cells with rucaparib alone) 109% | viability ([10]; at 0.00488 µM, OCI-C5x cells, without rucaparib) 108% | viability ([10]; at 0.00488 µM, OCI-P5x cells, with rucaparib 20 µM, 100% = cells with rucaparib alone) 101% | viability ([10]; at 0.00488 µM, OCI-P5x cells, without rucaparib) 102% | viability ([10]; at 0.0195 µM, OCI-C5x cells, with rucaparib 10 µM, 100% = cells with rucaparib alone) 118% | viability ([10]; at 0.0195 µM, OCI-C5x cells, without rucaparib) 117% | viability ([10]; at 0.0195 µM, OCI-P5x cells, with rucaparib 20 µM, 100% = cells with rucaparib alone) 106% | viability ([10]; at 0.0195 µM, OCI-P5x cells, without rucaparib) 104% | viability ([10]; at 0.0781 µM, OCI-C5x cells, with rucaparib 10 µM, 100% = cells with rucaparib alone) 115% | viability ([10]; at 0.0781 µM, OCI-C5x cells, without rucaparib) 112% | viability ([10]; at 0.0781 µM, OCI-P5x cells, without rucaparib) 101% | viability ([10]; at 0.313 µM, OCI-C5x cells, with rucaparib 10 µM, 100% = cells with rucaparib alone) 100% | viability ([10]; at 0.313 µM, OCI-C5x cells, without rucaparib) 114% | viability ([10]; at 0.313 µM, OCI-P5x cells, with rucaparib 20 µM, 100% = cells with rucaparib alone) 101% | viability ([10]; at 0.313 µM, OCI-P5x cells, without rucaparib) 106% | viability ([10]; at 1.25 µM, OCI-C5x cells, with rucaparib 10 µM, 100% = cells with rucaparib alone) 119% | viability ([10]; at 1.25 µM, OCI-C5x cells, without rucaparib) 116% | viability ([10]; at 1.25 µM, OCI-P5x cells, without rucaparib) 103% | viability ([10]; at 5 µM, OCI-C5x cells, with rucaparib 10 µM, 100% = cells with rucaparib alone) 126% | viability ([10]; at 5 µM, OCI-C5x cells, without rucaparib) 120%
1.11: SSMD [8]

CC(C)Oc1cc(Nc2nc(N[C@@H](C)c3ccc(F)cn3)ncc2Cl)[nH]n1
6860: cell count [8]
active: AC50 [1] 1050 nM | AC50 [2] 11800 nM | AC50 [3] 10500 nM | AC50 [4] 6620 nM | AC50 [5] 1180 nM | AC50 [6] 742 nM | AC50 [11] 5900 nM
-0.66: SSMD [8]
inactive: plate-normalised HSF1 focus index [8] 0.979
